# Reference: PubChem BioAssay AID1259418 (Broad Institute, 2018)
# The whole screen tested about 3,400 compounds, of which about 840 (25%) were called active. Another 11% or so got no clear call; they are omitted.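 The calls were made as follows: active = fitted half-maximal concentration of signal decrease at or below twice the sample's top tested concentration; inconclusive = flat curve between -70 and -30 percent, or poor fit; inactive = flat within 30 percent, signal rise, or potency above limit.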 The list is a sample of the results. Results with a measured potency or affinity are listed apart.
# Test: T. gondii growth inhibition with IFN-gamma, dose response, cell-based, ME49Luc, HeLa, luciferase, 72 h (AID 1259418)
# Details: T. gondii ME49Luc in IFN-y HeLa, stronger effect = lower value, -100% = high-dose IFN-γ control wells; at 19.5 µM unless noted
row,Structure (SMILES),max activity
1,NC(=O)C1(N2CCCCC2)CCN(c2ccc(NC(=O)c3ccc(Cl)cc3)cc2C(=O)O)CC1,20.8% (inactive)
2,CCN1C(=O)CCCC12CCCN(C(=O)c1ccc3ncccc3c1)C2 (centres undefined),-6.92% [at 5 µM] (inactive)
3,Cc1ccccc1C(=O)N1CCC(N2CCOCC2)CC1C(=O)O (centres undefined),15.5% (inactive)
4,Cc1ccc(C)c(-c2coc(-c3ccc(NC(=O)COc4ccccc4C)cc3)n2)c1,-11.5% (inactive)
5,N#C[C@@H]1[C@@H](c2ccc(C#Cc3cccnc3)cc2)[C@@H](CO)N1C(=O)NC1CCCCC1,-10.3% [at 10 µM] (inactive)
6,COCC(=O)N1[C@H](C#N)[C@H](c2ccc(C#Cc3ccccc3F)cc2)[C@H]1CO,-13.1% [at 10 µM] (inactive)
7,Cc1cc(C)n(C)c(=O)c1C(=O)N1CCOC(C(F)(F)F)C1 (centres undefined),34.4% (inactive)
8,Cc1ccc(-c2coc(-c3ccc(NC(=O)CC(C)C)cc3)n2)c(C)c1,14.2% [at 10 µM] (inactive)
9,CCN(C)C(=O)c1cnc(-c2noc3cc(N4CCCCC4)ccc23)s1,35.7% [at 10 µM] (inactive)
10,COc1ccc(NC(=O)Nc2ccc(-c3nc(-c4cccc(Br)c4)co3)cc2)cc1OC,8.18% [at 0.35 µM] (inactive)
11,O=C(Nc1ccc(-c2nc(-c3ccccc3)co2)cc1)Nc1ccc(F)cc1F,65.6% (inactive)
12,O=C(CCC1N=C2c3ccccc3N=C(SCc3cccc(F)c3)N2C1=O)NC1CCCCC1 (centres undefined),-18.1% [at 2.6 µM] (inactive)
13,N#CCSC1=Nc2ccccc2C2=NC(CCC(=O)NCc3ccc(F)cc3)C(=O)N12 (centres undefined),22.5% [at 0.35 µM] (inactive)
14,CCOC(=O)CSC1=Nc2ccccc2C2=NC(CCC(=O)NCc3ccc(F)cc3)C(=O)N12 (centres undefined),24.5% [at 2.6 µM] (inactive)
15,COc1ccccc1CNC(=O)CCC1N=C2c3ccccc3N=C(SCc3ccc(F)cc3)N2C1=O (centres undefined),14.5% [at 0.16 µM] (inactive)
16,Cc1ccc(CSC2=Nc3ccccc3C3=NC(CCC(=O)NC4CCCCC4)C(=O)N23)cc1 (centres undefined),-23.8% (inactive)
17,CCOC(=O)CSC1=Nc2ccccc2C2=NC(CCC(=O)NCc3ccccc3)C(=O)N12 (centres undefined),43.1% (inactive)
18,O=C(CCC1N=C2c3ccccc3N=C(SCc3cccc(F)c3)N2C1=O)NCc1ccco1 (centres undefined),10.2% (inactive)
19,O=C(CC1N=C2c3ccccc3N=C(SCc3cccc(F)c3)N2C1=O)NCc1ccccc1 (centres undefined),-15% [at 1.35 µM] (inactive)
20,C/C=C/c1ccc(C2[C@H]3CNC[C@@H]2N3S(=O)(=O)c2cccc(F)c2)cc1 (some centres undefined),51.2% (inactive)
21,O=C(CC1N=C2c3ccccc3N=C(SCc3cc(=O)n4cc(Cl)ccc4n3)N2C1=O)NCc1ccccc1 (centres undefined),8.94% (inactive)
22,Cc1ccc(-c2coc(-c3ccc(NC(=O)c4ccco4)cc3)n2)c(C)c1,11.6% (inactive)
23,CCOc1ccc(-c2nc(CSc3nc4c(c(=O)[nH]3)CN(C(C)C)CC4)c(C)o2)cc1OC,21% [at 2.6 µM] (inactive)
24,O=C(CCC1N=C2c3ccccc3N=C(SCc3ccccc3F)N2C1=O)NCCc1ccccc1 (centres undefined),25.3% [at 0.16 µM] (inactive)
25,COc1ccc(CNC(=O)CCC2N=C3c4ccccc4N=C(SCc4ccc(Cl)cc4)N3C2=O)cc1 (centres undefined),-5.19% [at 0.68 µM] (inactive)

row,Structure (SMILES),max activity
1,COc1ccc(CNC(=O)CCC2N=C3c4ccccc4N=C(SCc4ccccc4F)N3C2=O)cc1 (centres undefined),-23.7% [at 0.35 µM] (inactive)
2,O=C(CCC1N=C2c3ccccc3N=C(SCc3ccccc3F)N2C1=O)NCc1ccc(F)cc1 (centres undefined),12.5% [at 1.35 µM] (inactive)
3,CCc1c(C)sc2c1CCN(Cc1nc(-c3ccccc3Cl)oc1C)C2c1ccccc1 (centres undefined),11.5% [at 10 µM] (inactive)
4,CCc1ccc2c(c1)cc(S(=O)(=O)c1ccccc1)c(=O)n2CC(=O)NC(C)CC (centres undefined),-8.4% (inactive)
5,Cc1ccc(-c2nc(Cn3nnc(-c4nc(-c5ccncc5)no4)c3C)c(C)o2)cc1,8.58% [at 10 µM] (inactive)
6,CCc1c(C)sc2c1CCN(Cc1nc(-c3ccccc3C)oc1C)C2c1ccccc1 (centres undefined),25.6% [at 5 µM] (inactive)
7,CCc1c(C)sc2c1CCN(Cc1nc(-c3ccc(OC)cc3OC)oc1C)C2c1ccccc1 (centres undefined),15.7% (inactive)
8,CC(C)CC#Cc1ccc([C@H]2[C@@H](CO)N3C(=O)CN(C(=O)c4cccc(F)c4)C[C@@H]23)cc1,19.1% [at 10 µM] (inactive)
9,CCC(=O)N1CC(=O)N2[C@@H](CO)[C@@H](c3ccc(C#CCC(C)C)cc3)[C@@H]2C1,22.8% [at 10 µM] (inactive)
10,CCC(=O)N1CC(=O)N2[C@H](CO)[C@H](c3ccc(C#CCC(C)C)cc3)[C@H]2C1,9.28% [at 10 µM] (inactive)
11,O=C(c1cccc(F)c1)N1CC(=O)N2[C@@H](CO)[C@H](c3ccc(/C=C/c4ccccc4)cc3)[C@@H]2C1,14.7% [at 5 µM] (inactive)
12,CCC(=O)N1CC(=O)N2[C@@H](CO)[C@H](c3ccc(C#CCC(C)C)cc3)[C@@H]2C1,20.4% [at 10 µM] (inactive)
13,CCc1ccc(CNc2nc(-c3ccc(OC)cc3)nc3ccccc23)cc1,-7.47% [at 0.16 µM] (inactive)
14,COc1ccccc1NC(=O)N1CCN(Cc2nc(-c3cccc(Cl)c3)oc2C)CC1,15.9% [at 1.35 µM] (inactive)
15,COc1ccc(NC(=O)Nc2ccc(-c3nc(-c4ccccc4)co3)cc2)cc1OC,91.2% (inactive)
16,O=C(Cc1cccc(F)c1)N1CCC2(CC1)Nc1ccccc1-n1cccc12,9.66% [at 10 µM] (inactive)
17,COc1cc(NC(=O)Nc2ccc(-c3nc(-c4ccccc4)co3)cc2)cc(OC)c1OC,43.1% (inactive)
18,CCc1ccc2c(c1)cc(S(=O)(=O)c1ccccc1)c(=O)n2CC(=O)N1CCCCC1,9.02% [at 0.16 µM] (inactive)
19,CC(c1cc2ccccc2s1)N(O)C(N)=O (centres undefined),22.5% (inactive)
20,Cc1ccc2c(c1)cc(S(=O)(=O)c1ccccc1)c(=O)n2CC(=O)NCc1ccc(F)cc1,3.98% [at 10 µM] (inactive)
21,COc1ccc(-c2nc(Cn3nnc(-c4nc(-c5ccc(Cl)c(F)c5)no4)c3C)c(C)o2)cc1,-11.8% [at 10 µM] (inactive)
22,CCN1C(=O)CCc2cc(NC(=O)Cc3cccs3)ccc21,-9.98% [at 0.35 µM] (inactive)
23,Cc1ccc(-c2coc(-c3ccc(NC(=O)Nc4ccc(C)c(C)c4)cc3)n2)cc1,12% [at 2.6 µM] (inactive)
24,CCN1C(=O)CCc2cc(NC(=O)c3cccc(C#N)c3)ccc21,-7.75% [at 0.16 µM] (inactive)
25,N#Cc1cccc(C(=O)N2CCC3C2CC(=O)N3Cc2ccncc2)c1 (centres undefined),25.6% (inactive)

row,Structure (SMILES),max activity
1,Cc1oc(-c2ccccc2)nc1Cn1nnc(-c2nc(-c3cccc(F)c3)no2)c1C,9.95% (inactive)
2,COc1ccc2c(c1)NC1(CCN(C(=O)Cc3ccccc3)CC1)c1cccn1-2,5.44% [at 0.35 µM] (inactive)
3,CCOc1ccc(NC(=O)COc2nc(CC)nc3ccccc23)cc1,16% [at 10 µM] (inactive)
4,Cc1ccc(S(=O)(=O)Nc2ccc3c(c2)C(=O)N([C@H](C)CO)C[C@H](C)[C@H](CN(C)Cc2ccc(C(F)(F)F)cc2)O3)cc1,19.4% [at 10 µM] (inactive)
5,CCOc1ccc(-c2nc3c(s2)CN(S(=O)(=O)c2ccccc2Cl)CC3)cc1,22.6% (inactive)
6,O=C(c1cccc(F)c1)N1CCC2(CC1)Nc1ccc(Cl)cc1-n1cccc12,9.53% [at 0.68 µM] (inactive)
7,CCOc1ccccc1NC(=O)CN1CCC2(CC1)N=C(c1ccc(F)cc1)C(=O)N2,13% (inactive)
8,Cc1nc(CCNC(=O)[C@H]2CCCN2S(=O)(=O)c2cccc(Cl)c2)cs1,-9.1% [at 0.35 µM] (inactive)
9,CCOc1ccc(-c2nc(CN(c3ccc(OC)cc3)S(=O)(=O)c3ccc(C)cc3)c(C)o2)cc1,8.75% [at 1.35 µM] (inactive)
10,Cc1ccc2c(c1C)-n1cccc1C1(CCN(C(=O)Cc3ccccc3)CC1)N2,4.08% [at 0.68 µM] (inactive)
11,CCOc1ccc(-c2nc(CN(c3ccc(C)cc3)S(=O)(=O)c3cccs3)c(C)o2)cc1OC,101% [at 10 µM] (inactive)
12,CCOc1ccc(-c2nc(CN(c3ccccc3)S(=O)(=O)c3cccs3)c(C)o2)cc1OC,-33.6% [at 10 µM] (inactive)
13,COc1ccccc1NC(=O)N1CCc2nc(-c3ccc(OC)c(OC)c3)sc2C1,6.68% [at 0.16 µM] (inactive)
14,C[C@]12CCC3=C4CCC(=O)C=C4CC[C@H]3[C@@H]1CC[C@@]2(O)CC#N,15.3% (inactive)
15,Cc1ccc(N2CCC[C@]3(C(=O)O)CN(CCN(C)C)C[C@H]3C2)nn1,40.3% (inactive)
16,Cc1cccc(N2CCN(C(=O)c3ccc(-c4csc(C5CC5)n4)cc3)CC2)c1C,-9.59% [at 0.35 µM] (inactive)
17,COc1ccc(C2=NC3(CCN(CC(=O)Nc4cccc(Cl)c4)CC3)NC2=O)cc1,-14.8% [at 2.6 µM] (inactive)
18,Cc1ccccc1NC(=O)CN1CCC2(CC1)N=C(c1cccc(Cl)c1)C(=O)N2,-14.5% (inactive)
19,Cc1ccc(C2=NC3(CCN(CC(=O)Nc4ccc(Cl)cc4)CC3)NC2=O)cc1,19.9% [at 1.35 µM] (inactive)
20,COc1cccc(NC(=O)CN2CCC3(CC2)N=C(c2cccc(Cl)c2)C(=O)N3)c1,-20.4% [at 0.68 µM] (inactive)
21,CSc1cccc(NC(=O)CN2CCC3(CC2)N=C(c2ccc(Cl)cc2)C(=O)N3)c1,-30.9% (inactive)
22,COc1ccc(NC(=O)CN2CCC3(CC2)N=C(c2ccc(C)cc2)C(=O)N3)c(OC)c1,-8.99% [at 5 µM] (inactive)
23,CSc1cccc(NC(=O)CN2CCC3(CC2)N=C(c2cccc(F)c2)C(=O)N3)c1,27.3% (inactive)
24,COc1ccccc1NC(=O)CN1CCC2(CC1)N=C(c1cccc(C)c1)C(=O)N2,13.7% [at 0.35 µM] (inactive)
